# Measured values taken from PubChem BioAssay (NCI).
# Compounds without any hit were thinned out: in the full panel of roughly 83,000, 20% have a hit.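 96-well plates, one dose, 48 hours. Percent growth reported; active if below 10.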 Values without a mark were called inactive. The source made the active and inactive calls.
# Columns and labels:
# Test in all cases: NCI-60 one-dose screen, 48 h (100 = growth as untreated, 0 = no growth, -100 = all killed)
# Settings in all cases: 10 µM unless noted
# SR leukemia = test system: SR leukemia
# RPMI-8226 leukemia = test system: RPMI-8226 leukemia
# OVCAR-8 ovarian = test system: OVCAR-8 ovarian
# OVCAR-5 ovarian = test system: OVCAR-5 ovarian
# OVCAR-4 ovarian = test system: OVCAR-4 ovarian
# SK-OV-3 ovarian = test system: SK-OV-3 ovarian
# IGROV1 ovarian = test system: IGROV1 ovarian
# OVCAR-3 ovarian = test system: OVCAR-3 ovarian
# HS 578T breast = test system: HS 578T breast
# NCI/ADR-RES ovarian = test system: NCI/ADR-RES ovarian
SMILES,growth (SR leukemia),growth (RPMI-8226 leukemia),growth (OVCAR-8 ovarian),growth (OVCAR-5 ovarian),growth (OVCAR-4 ovarian),growth (SK-OV-3 ovarian),growth (IGROV1 ovarian),growth (OVCAR-3 ovarian),growth (HS 578T breast),growth (NCI/ADR-RES ovarian)
O=C(CCN1CCCC1)Nc1ccc2c(Nc3ccc(Br)cc3)c3ccccc3nc2c1,-22.6% (active),-34.9% (active),5.94% (active),41.9%,-20.2% (active),57.5%,-21.1% (active),-65.1% (active),58.6%,20.3%
Cc1nn(-c2ccccc2)c(Oc2c(Cl)cccc2Cl)c1/C=N/N=c1\sc2ccccc2n1C,16.6%,36.6%,45.8%,58.5%,81.8%,70.6%,53.6%,49.9%,73.2%,56.1%
COc1ccc(/C=C/c2nc(Nc3ccc(S(=O)(=O)NC(C)=O)cc3)c3ccccc3n2)cc1,53.9%,76.9%,76.2%,72.5%,79.4%,90.2%,91.6%,95.5%,82.8%,85.9%
Nc1c(S(=O)(=O)O)cc2c3c(cccc13)C(=O)OC2=O,114%,106%,97.6%,118%,94%,110%,63.7%,95%,99.2%,93.8%
COc1cc2c(=O)n(CCN)c3c4cc5c(cc4ccc3c2cc1OC)OCO5,-26% (active),-41.7% (active),-49.9% (active),-76.9% (active),-76% (active),16.6%,-75.6% (active),-79.3% (active),25.8%,-37.3% (active)
CCOC(=O)c1ccc2c(c1)ncn2-c1ccc(NC(=O)Nc2cccc(C)c2)cc1,19.9%,45.5%,83.8%,85.5%,75.7%,97.5%,98.9%,96.9%,84.1%,72.2%
N#C/C(=C\c1ccc(Cl)cc1)n1nnc2cc(F)c(F)cc21,5.64% (active),-34.1% (active),13.3%,22.2%,17.6%,88.7%,6.69% (active),-0.889% (active),13.6%,17.6%
N#Cc1c(NCc2ccccc2I)sc2c1CCCCC2,93.8%,91.9%,88.8%,96.3%,90%,97.8%,71.9%,104%,93.3%,89.7%
COc1ccc(NC(=O)c2cc(NCc3cc(O)ccc3O)ccc2O)cc1,39.3%,49.5%,83.3%,116%,91.9%,86%,88.4%,84.3%,90.1%,101%
COc1ccc(C(=O)Nc2cccc(C3CCc4c(cc(OC)c(OC)c4OC)O3)c2)cc1 (stereo not given),21.6%,23.9%,55.6%,91.1%,47.4%,51.6%,52%,35.3%,38.9%,38.5%
O=C1OC(Cc2ccccc2)C1c1ccccc1 (stereo not given),104%,109%,100%,98.9%,109%,121%,101%,110%,107%,105%
N#C/C(=C\c1c(-c2ccccc2)[nH]c2ccccc12)C(=O)c1ccc(Cl)cc1,48.6%,-9.73% (active),46.6%,62.5%,-11.2% (active),53.3%,59%,-33.2% (active),4.84% (active),-2.46% (active)
Cn1c2ccccc2c2c3c(c4c5ccccc5n(C)c4c21)C(=O)OC3,83.9%,89.9%,98.6%,95.9%,96.9%,100%,78%,102%,97.4%,95.5%
O=C(CSc1nc2sc3c(c2c(=O)n1-c1ccc(Cl)cc1)CCCC3)Nc1nc(-c2cccc(Br)c2)cs1,80.6%,96.4%,68.1%,75.7%,72.9%,94.2%,72.6%,89%,72.6%,80.5%
CCN(CC)c1ccc(C(=O)c2ccccc2)cc1,86.2%,95.8%,97%,100%,97.3%,98.6%,89.8%,103%,102%,89.4%
Cc1ccc(NC(=O)c2cc(-c3nc4ccccc4s3)c(=O)n(NS(=O)(=O)c3ccc(Cl)cc3)c2N)cc1,95%,94.6%,103%,110%,103%,108%,99.7%,103%,104%,105%
COc1cc2oc(-c3cccc(C(=O)Nc4ccc5c(c4)OCO5)c3)cc(=O)c2c(O)c1OC,75.9%,79.8%,30.6%,88.9%,0.0679% (active),91.4%,81.6%,89.5%,72.7%,70.6%
O=C(CCN1CCCC1)Nc1ccc2c(Nc3ccc(F)cc3)c3ccccc3nc2c1,-20.9% (active),-37.1% (active),4.18% (active),12.9%,-16.1% (active),38.4%,0.357% (active),-31.5% (active),25.2%,33.8%
COc1cc(NCCCCCNC(C)(C)C)c2ncccc2c1,113%,7.94% (active),102%,110%,22.6%,97%,37.2%,81.2%,88.3%,85.4%
O=C1Nc2cc(-c3ccc(NS(=O)(=O)c4ccccc4)cc3)ccc2/C1=C/c1ccc[nH]1,6.67% (active),77.8%,97.1%,52%,68.7%,79.1%,93.1%,108%,97.7%,92.6%
COc1ccc(C(=O)c2cc(C)c(OC)c(C)c2)c(OC)c1N(C(=O)CCl)C(=O)CCl,21%,17.7%,10.3%,29.2%,44.9%,2.36% (active),13.8%,-6.63% (active),23%,-37.1% (active)
N#CC(C#N)=Cc1cc2ccccc2nc1Oc1ccc(C(F)(F)F)cc1,30.8%,3.66% (active),92.5%,102%,99.7%,88.6%,79.3%,101%,96.9%,92.5%
O=C(CCN1CCCC1)Nc1ccc2c(NCc3ccccc3)c3ccccc3nc2c1,-14.8% (active),-35.3% (active),4.52% (active),14.8%,-13.8% (active),-10.9% (active),3.89% (active),-33.4% (active),-10.7% (active),72.5%
CCCCCN1C=C/C(=C\C(=O)N(C)c2ccc(Oc3ccccc3)cc2)c2ccccc21,82.1%,68.6%,80.3%,92.9%,58.3%,87.3%,58.1%,83.6%,99.5%,100%
N#C/C(=C\c1ccccn1)c1nc2cc(Cl)ccc2s1,40.3%,59.3%,73.1%,96.8%,71.5%,62.9%,42%,75.4%,53.7%,77%
C/C(=N\NC(=O)CSc1nc2ccccc2c(=O)n1Cc1ccc(S(N)(=O)=O)cc1)c1ccc(F)cc1,100%,112%,101%,96.4%,99.8%,111%,106%,115%,102%,104%
